Experimental data taken from PubChem BioAssay (NCATS).
Values without a mark were called inactive. Active and inactive are the calls of the source. Calls come from the whole dose curve; as a rule, active = well fitted activation curve with a large enough effect; inconclusive = small, poorly fitted or top-dose-only effect; inactive = flat fitted curve, though single readings scatter.

Test: Cellular Toxicity (caspase-3) Mesangial (AID 660);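 note: combined caspase 3 and 7 activity read by Caspase-Glo luminescence; cells exposed to compound for 16 h before the caspase read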
Conditions: mesangial cells, normalized: DMSO 0%, 100 µM tamoxifen 100%; at 91.7 µM (top of the series)
Text: NIH Chemical Genomics Center [NCGC]
NIH Molecular Libraries Screening Centers Network [MLSCN]
National Institutes of Environmental Health Sciences [NIEHS]
National Toxicology Program [NTP]
We have developed a 1536-well cell-based assay for quantitative high throughput screening (qHTS) against a number of cell lines to determine in vitro caspase 3/7 of small molecules. This particular assay uses the mesangial cell line which is derived from normal human renal glomeruli.
NCGC Assay Protocol Summary:
The Caspase-Glo 3/7 assay (Promega) is a homogeneous method to measure caspase-3 and caspase-7 activities in cultured cells. The quantitation of caspase 3/7 activity is based on the cleavage of a peptide-aminoluciferin substrate. After caspase cleaves the substrate the free aminoluciferin is liberated and serves as the substrate of luciferase, which generates the light. The luminescent signal is proportional to amount of caspase 3/7 activity present.
Using the Caspase-Glo 3/7 assay, the amount of caspase 3/7 activity was measured in the mesangial cell line with complete culture medium following compound treatment for 16 hours. The assay was performed in opaque white 1536-well plates. In the screen, tamoxifen and doxorubicin were used as positive controls. Library compounds were measured for their ability to cause the activation of caspase 3/7 in the cell line, as reflected by an increase in luminescence signal, in a concentration-dependent manner. Data were normalized to the controls for basal activity (DMSO only) and 100% stimulation (100 uM tamoxifen). AC50 values were determined from concentration-response data modeled with the standard Hill equation.
qHTS protocol for caspase 3/7 assay in mesangial cell line
[Step] [Parameter] [Value] [Description]
1. Reagent; 5 uL; 1000 mesangial cells/well
2. Time; 5 hr; 37 °C incubation
4. Controls; 23 nL; Tamoxifen 0.23 uM to 100 uM & doxorubicin 7.0 pM to 100 uM
5. Time; 16 hr; 37 °C incubation
6. Reagent; 5 uL; Caspase-Glo 3/7 reagent
7. Time; 20 min; Room Temperature
8. Detection; Luminescence; Viewlux plate reader
Keywords: caspase 3/7, apoptosis, mesangial cell line, luminescence, NTPHTS, NTPHTS_NCGC, NIEHS, EPA, DSSTox, MLSMR, MLSCN, NIH Roadmap, qHTS, NCGC

Compound | caspase-3 activation
CC(=O)O[C@]1(C(C)=O)CC[C@H]2[C@@H]3C=C(Cl)C4=CC(=O)[C@@H]5C[C@@H]5[C@]4(C)[C@H]3CC[C@@]21C | -0.0763%
O=c1c(O)c(-c2ccc(O)cc2)oc2cc(O)cc(O)c12 | -0.85%
O=c1[nH]cnc2c1ncn2[C@H]1CC[C@@H](CO)O1 | -0.684%
CN(C)CCC(c1ccccc1)c1ccccn1 (centres undefined) | 0.331%
CC(=O)c1ccc(S(=O)(=O)NC(=O)NC2CCCCC2)cc1 | 0.0312%
CCn1cc(C(=O)O)c(=O)c2ccc(C)nc21 | -0.0498%
O=C1NC(=O)C(c2ccccc2)(c2ccccc2)N1 | 0.351%
CCCCC1C(=O)N(c2ccccc2)N(c2ccccc2)C1=O | 0.46%
O=C(O)Cc1cccc2ccccc12 | 0.654%
O=c1c(-c2ccc(O)cc2)coc2cc(O)ccc12 | -3.39%
CCCNC(=O)NS(=O)(=O)c1ccc(Cl)cc1 | -0.968%
O=C(O)c1cc(O)c2c(c1)C(=O)c1cccc(O)c1C2=O | -1.07%
O=c1cc(-c2ccc(O)cc2)oc2cc(O)cc(O)c12 | -2.47%
CC1=C(/C=C/C(C)=C/C=C/C(C)=C/C(=O)Nc2ccc(O)cc2)C(C)(C)CCC1 | 91% (active)
